# The supplement of paper PMC6555819
# System: VDR:RXRa (NR concentration 270 nM, RXRa partner concentration 90 nM)
# Assay: PBM binding z-score (relative to random genomic background probes); higher = stronger binding; sequences stand for … in GC…GCGATTGACAGCGTAGAATGAAGG
# Procedure: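 Protein-binding microarray (Agilent 4x180K custom design, double-stranded 60-nt probes: 5' GC cap, 34-nt variable region, 24-nt constant primer region; full probe sequence given). Purified or IVT nuclear receptor:RXRα heterodimers (3:1 NR:RXRα, mostly 270:90 nM) or homodimers were incubated for 1 h in PBS with 2% milk and no ligand, then detected with Alexa488 antibodies. Fluorescence from o1-orientation probes (~5 replicates averaged) was converted to z-scores against 500 random hg19 background probes. Variable regions are seed direct-repeat (DR0–DR5) sites, all their single-nucleotide variants and half-site ablations.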
row,Sequence,PBM binding z-score
1,CCTACTGGGCCATCAGGTCATTGGTATCAACGTT,2.04
2,TCTAGTTGGTCAAAGTTCACACACTCGAAATGCG,4.44
3,CGTCCAAGGTCTTAGGAGGTCAGTGAAGACAGAT,2.89
4,TCATATAGGTAAAGGTGAAAGTGGAACGATATGA,1.05
5,CCAGACTGGTGAGAAGGTAACTCAGCCTCGATTA,-0.455
6,TCGAGTAGGTTAGTGGGGGCATTCAGCCAACATA,5.48
7,CCTACTGGGCCAAGGTCATGGATCAGTCAAAGCA,3.05
8,ATCTCTAGGTAAAGTTCAGTCAAAGATCGATAGA,1.96
9,CTCTAAAGGTCGGTTGAGGTGAGTATACGGATAA,2.42
10,ACAGACAGGTAAGTGAAGGTAACTCAGCTGGACG,-0.31
11,GCTGCTAGCTCAACTGATGGTCAGCTAAAGCTCG,-0.797
12,CCGAGTAGGTTATGGGGCATTCAAGCAACGGTGA,-0.183
13,CTCGAAAGGTCGTGCTCAGGCGAGTATACCAAAC,2.96
14,ACTAGTTGGTCAGCTGAGGTGACACACAATTCGG,0.731
15,CCAGACAGGTTAGAAGGTAACTCAGCCTCGATTA,0.114
16,GCATATAGGTAATACAAGGTGAACGTCCGATTGT,0.043
17,CCTAGCAGGCCAATCTGGGGCACTCAAGGCTTGA,-0.786
18,GCAGACAGGTGAAACGCATGTAACTCAGGGTGGC,-0.601
19,ATCTCTAGGTAAGACTCAGTACAGTGAAGAACGC,0.435
20,GCTAGTTGGTCAGTAAAACGTCACACACCGGTCG,-0.225

row,Sequence,PBM binding z-score
1,CAAACTAGGTCAAGTTCAAAGTCGGTTTGTGCCA,4.94
2,AGCTCTAGGTAAAGATAGTTCAGTGAATGCAAAT,0.921
3,TCTTGTAGATCGACAGGAGGTTAAGAAAGATCGA,0.501
4,TCTAGGAGGCCAGAGGGTCACTCAAGAGGTACGG,1.68
5,TCTCGGAGGACACGAATGGTCAGAGCTCGACATC,-0.0797
6,GTACCAAGGTGGATAGGTCGTTGATGAGTAGGCG,-0.168
7,GGTATTAGTTGAAAGGGCAACCGAATGATTCTCG,1.16
8,ACTATTAGTTGACCTAGGGCAACCGATACGACGC,1.96
9,TCTAATTGGTCACGGAGGTCACACACGACGGGTA,6.1
10,CTACCAAGGAGAACAAGGTCGTTGATTACTATTC,1.56
11,TTACCAAGGTGAATGGTCGTTGATGCACGCCTTG,-0.0229
12,CCTCGGAGGACTGAAGGTCAGAGCTGTCCGCTTT,0.567
13,AGAACGTGGGCACGCTGAGTTGATAGCAGAGTAG,-0.467
14,CGTCCAAGGTCAGAGAGGTCAGTGGATGCCGAGT,7.33
15,TGAATGAGGTTATAAGATCTGGGAACGTTGCAAA,0.768
16,TCTTGTCGATCAAAGGTTAAGAAAGCCGAAGCCT,1.27
17,TCTAGCAGGCCAGTGGGTCACTCAAGAGGTACGG,0.297
18,CGACCAAGGTCATAGGAGGTCAGTGAAGACAGAT,6.59
19,CAAACTAGGTCACCAAAGGTCAAAGTCGAATGAC,6.93
20,TCTAGTTGGTCACAGAGGTCACACACGACGGGTA,6.44
